Compounds without any hit were thinned out: in the full panel of roughly 79,000, 15% have a hit. Calls of active or inactive are those of the source. Cut-off read from the data, not from the text of the source: active = growth inhibition above about 70%; inactive = the rest.
Assays:
[1] = NCI Yeast Anticancer Drug Screen. Data for the rad50 strain (AID 155);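 note: 0% = growth of vehicle-only cultures of the same strain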; conditions: S. cerevisiae rad50 strain growth inhibition, hits give high values; at 50.0 µM unless noted
Procedure, shortened: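 Inhibition values express reduced yeast growth in compound-treated cultures relative to vehicle-treated controls.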

[2] = NCI Yeast Anticancer Drug Screen. Data for the mec2-1 strain (AID 157); conditions: S. cerevisiae mec2-1 strain, hits give high values; at 50.0 µM unless noted
Procedure, shortened: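 Yeast mec2-1 mutant treated with compound. Readout: growth inhibition vs vehicle controls.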

[3] = NCI Yeast Anticancer Drug Screen. Data for the sgs1 mgt1 strain (AID 161);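 note: 0% = growth of cultures given vehicle only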; conditions: S. cerevisiae sgs1 mgt1 strain, hits give high values; at 50.0 µM unless noted
Procedure, shortened: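 Genetically altered yeast, compound exposure, growth inhibition relative to vehicle.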

[4] = NCI Yeast Anticancer Drug Screen. Data for the cln2 rad14 strain (AID 165);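 note: 0% = growth equal to vehicle treated cultures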; conditions: S. cerevisiae cln2 rad14 strain, hits give high values; at 50.0 µM unless noted
Procedure, shortened: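 cln2 rad14 yeast strain; compound exposure; growth inhibition read vs vehicle controls.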

[5] = NCI Yeast Anticancer Drug Screen. Data for the bub3 strain (AID 167); conditions: S. cerevisiae bub3 mutant strain, hits give high values; at 50.0 µM unless noted
Procedure, shortened: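 Steps: expose the mutant yeast strain to compound; grow alongside vehicle-treated cultures; measure growth; express inhibition against the vehicle cultures.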

[6] = NCI Yeast Anticancer Drug Screen. Data for the mlh1 rad18 strain (AID 175); conditions: S. cerevisiae mlh1 rad18 strain growth inhibition, hits give high values; at 50.0 µM unless noted
Procedure, shortened: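 Yeast w/ defined DNA-repair lesions; compound exposure; growth vs vehicle controls → % inhibition.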

Measured: growth inhibition

CC(C)N(C(=O)c1ccccc1O)C(C)C
inactive: [1] 2.95% | [2] -7.65% | [3] 6.55% | [4] -7.7% | [5] -4.4% | [6] 2%

CCOC(=O)N/N=C/c1ccccc1C
inactive: [1] -9.05% | [2] -3.15% | [3] -6.9% | [4] 25.2% | [5] -3.5% | [6] -15.4%

CN1CC(c2ccccc2)C(O)(C2(c3ccccc3)CN(C)CC(c3ccccc3)C2=O)C(c2ccccc2)C1 (stereo unspecified)
inactive: [1] 5.7% | [2] 7.25% | [3] -30.4% | [4] -6.7% | [5] -17.4% | [6] -7.65%

CCCCSCC(N)CO (stereo unspecified)
inactive: [1] 9.05% | [2] 5.2% | [3] 10.7% | [4] -34.2% | [5] 0.55% | [6] 1.75%

Nc1cc(S(=O)(=O)O)cc2cc(S(=O)(=O)O)cc(S(=O)(=O)O)c12
inactive: [1] -31.6% | [2] -51% | [3] -29.6% | [4] -144% | [5] -17.5% | [6] 23.4%

COc1ccc2c(c1[N+](=O)[O-])CC[C@@H]1[C@@H]2CC[C@]2(C)C(=O)CC[C@@H]12
inactive: [1] 20.9% | [2] 21.1% | [3] 0% | [4] 37% | [5] 12.1% | [6] -30.9%
